Compound activity (PubChem BioAssay)
Only some compounds are listed: those with a hit (about 2.9% of all), similar ones and a draw of the others.
H9c2 protect – myocardial damage modulation in H9c2 cells | 360,000 compounds, 0.63% hits | H9c2 cardiomyocytes, H2O2 injury protection, ATPLite, 2 h | protection from H2O2 cell death, % at 20 µM | AID 588492;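 active means compounds giving at least 50% protection of heart cells from peroxide-induced death in the single-dose screen, raw or plate-pattern-corrected value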;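 further: 0% = DMSO wells with peroxide and 100% = DMSO wells without peroxide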
NadD block – blocks S. aureus nicotinate mononucleotide adenylyltransferase; purified NadD enzyme, colorimetric absorbance read-out; inhibition, % at 20 µM; 360,000 compounds, 0.78% hits; AID 602399; in the data active means inhibition above about 26%
TAG inh – reduces triacylglycerol accumulation in H9c2 cells | AID 651582 | inhibition, % at 12.5 µM | 230,000 compounds, 0.66% hits | Nile Red lipid (TAG) fluorescence; cells loaded with 200 µM oleic acid;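 active means pattern-corrected inhibition of lipid staining of at least 50% with the nuclear-stain viability signal not falling by more than 50%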;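 further: 0% = DMSO wells and 100% = triacsin C control wells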
APOBEC3A inh – human APOBEC3A DNA deaminase inhibition; recombinant A3A, FAM/TAMRA ssDNA deamination fluorescence; inhibition, % at 20 µM; 330,000 compounds, 0.41% hits; P31941;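 active means at least 40% inhibition at 20 µM here, with at most 30% in a related deaminase screen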;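 further: plate controls were A3A with DMSO for no effect and wells lacking A3A enzyme for full effect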
Target sequence (P31941 whole entry, looked up): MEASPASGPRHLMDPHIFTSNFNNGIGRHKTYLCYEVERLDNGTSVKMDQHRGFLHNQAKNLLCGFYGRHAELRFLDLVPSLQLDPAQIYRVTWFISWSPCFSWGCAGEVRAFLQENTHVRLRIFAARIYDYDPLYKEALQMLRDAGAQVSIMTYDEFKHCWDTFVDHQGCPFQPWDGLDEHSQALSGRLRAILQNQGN
A3G deaminase – APOBEC3G (human) deaminase inhibition; Q9HC16; recombinant A3G, ssDNA deamination FAM/TAMRA fluorescence; inhibition, % at 20 µM; 330,000 compounds, 0.28% hits;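 active means inhibition of at least 40% at 20 µM, with no more than 30% in the related APOBEC3A deaminase screen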;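 further: plate controls were DMSO wells with A3G for no effect and wells lacking A3G enzyme for full effect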
Target sequence (Q9HC16 whole entry, looked up): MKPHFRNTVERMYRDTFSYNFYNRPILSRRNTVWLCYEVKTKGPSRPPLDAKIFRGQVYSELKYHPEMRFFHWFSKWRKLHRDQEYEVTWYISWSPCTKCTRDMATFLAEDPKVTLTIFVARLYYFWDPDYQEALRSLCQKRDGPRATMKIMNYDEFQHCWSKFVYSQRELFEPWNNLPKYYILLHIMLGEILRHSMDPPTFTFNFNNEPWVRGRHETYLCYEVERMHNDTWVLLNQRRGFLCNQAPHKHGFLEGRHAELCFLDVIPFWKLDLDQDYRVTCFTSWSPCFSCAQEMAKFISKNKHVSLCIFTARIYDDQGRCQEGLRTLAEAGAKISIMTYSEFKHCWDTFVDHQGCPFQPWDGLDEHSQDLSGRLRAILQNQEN
PfGluPho inh – PfG6PD (Plasmodium falciparum) enzyme inhibition | PfGluPho enzyme, NADPH resazurin-diaphorase fluorescence | inhibition, % at 20 µM | 350,000 compounds, 0.78% hits;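 active means inhibition reaching at least a set limit at 20 µM in the primary screen, cut at about 59% in these data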;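 further: 0% = DMSO wells with substrate and 100% = DMSO wells lacking glucose-6-phosphate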
NadD conf – confirmation of Staphylococcus aureus NadD inhibitors. shares compounds with NadD block. purified S. aureus NadD, colorimetric enzyme assay. inhibition, % at 20 µM. 2,000 compounds, 13% hits. AID 624309; in the data active means inhibition mostly above about 42%, no sharp cut-off; inactive means mostly below about 42%
* = called active by the depositor; nt = no result given.

SMILES	H9c2 protect	NadD block	TAG inh	APOBEC3A inh	A3G deaminase	PfGluPho inh	NadD conf
Cc1ccccc1CN1C(=O)C(C)Sc2ccc(-c3ccco3)cc21 (stereo unspecified)	-4.6	43.2*	8.3	nt	nt	nt	49.9*
O=C(CSc1nc2nc3c(cc2c(=O)n1-c1ccccc1)CCCC3)Nc1cccc2ccccc12	-4.5	41.0*	nt	-3.2	-5.7	9.3	18.9
O=C(Nc1ccc(C2=NCCN2)cc1)c1ccc(C(=O)Nc2ccc(C3=NCCN3)cc2)c([N+](=O)[O-])c1	-4.2	50.4*	nt	17.5	20.3	38.1	22.2
N#Cc1c(SCc2c(Cl)cccc2Cl)nc(N)[nH]c1=S	4.2	30.3*	-3.4	-3.0	-9.5	-14.1	47.3*
CCCS(=O)(=O)NC(=O)C1(C)CCCN(C(=O)CCc2cccs2)C1 (stereo unspecified)	10.0	-5.1	9.0	nt	nt	nt	nt
CC(NC(=O)C1CCCN1S(=O)(=O)c1cccc2nsnc12)c1ccccc1 (stereo unspecified)	3.5	-2.3	nt	-6.4	-7.1	-15.1	nt
CCOC(=O)C1=C(C)N=c2sc(=Cc3cc(Cl)c(OCC(=O)O)c(Cl)c3)c(=O)n2C1c1cccc(OC)c1 (stereo unspecified)	-9.0	33.9*	1.3	nt	nt	nt	52.5*
Cc1ccc(OCC(=O)NCCN2CCOCC2)cc1C	-1.2	-6.1	nt	-0.3	-4.8	-9.7	nt
C=CCNc1nc(NCc2ccc(NC(C)=O)cc2)c2sc(-c3ccccc3)cc2n1	-18.7	31.5*	120.5	nt	nt	nt	21.5
COc1ccc(O)c(C(=O)c2cc(SCC(=O)O)c3nc4sc5c(c4c(=O)n3c2)CCCC5)c1	-4.6	45.8*	8.9	2.7	-3.0	-19.9	36.2
Cc1nn(CCc2nn[nH]n2)c2nc(-c3ccc(Br)cc3)cc(C(F)(F)F)c12	-7.5	28.3*	6.1	-2.8	-10.7	47.2	41.5
CCn1c2ccccc2c2cc(/C=N/n3c(-c4cc(C)[nH]n4)n[nH]c3=S)ccc21	4.4	61.7*	24.9	-6.4	12.8	45.0	63.5*
Cc1cc2cc(CNC(=S)Nc3ccc(OC(F)(F)F)cc3)ccc2[nH]1	-18.1	32.5*	10.4	-0.6	-5.3	20.6	-0.8
COC(=O)C1=C(C)N(Cc2ccccc2)C(=NCCc2c[nH]c3ccccc23)N[C@H]1c1ccccc1	-1.1	21.9	18.8	23.6	8.0	7.0	nt
O=C1NC[C@H](Cc2ccccc2)N(C[C@H]2CCCN2C[C@H](Cc2ccccc2)N2C[C@H](Cc3ccccc3)N(CC3CCCCCC3)C(=O)C2=O)C1=O	-6.0	22.2	-8.9	nt	nt	-17.5	nt
N#Cc1ccc(NCC(=O)Nc2ccc(S(=O)(=O)N3CCCCC3)cc2)cc1	-7.2	6.9	-50.0	-0.6	-7.9	-9.6	nt
O=C(NCc1cc(Cl)cc(Cl)c1)c1ccc2nc([C@H]3C[C@H](O)[C@@H](CO)O3)[nH]c2c1	-0.2	-0.4	6.3	nt	nt	nt	nt
O=C(N/N=C/c1ccccc1)c1[nH]c2ccc(Br)cc2c1-c1ccccc1	-6.5	33.7*	24.8	0.1	-2.6	23.1	43.8
Cc1cc(C(=O)N/N=C/c2ccc(-c3ccc([N+](=O)[O-])cc3Cl)o2)n[nH]1	14.2	39.8*	nt	-4.6	-7.1	8.3	8.1
CCOc1ccc(NC(=O)c2ccccc2OCC(=O)c2ccccc2)cc1	-15.6	-7.3	nt	-1.4	-4.1	6.2	nt
O=c1[nH]c2cc([N+](=O)[O-])ccc2c2ccc([N+](=O)[O-])cc12	-1.4	24.3	9.6	nt	nt	22.5	nt
Cc1cc(C(=O)N/N=C/c2cc(Br)ccc2OC(=O)c2ccccc2Cl)n[nH]1	50.9*	35.3*	41.5	0.8	-15.6	-2.4	-3.7
CC(=O)Nc1ccc(Oc2ncccn2)cc1	nt	0.8	nt	-2.7	-4.5	-14.3	nt
Cc1ccc(C)c(NC(=O)CN2C(=O)CC(C)S(=O)(=O)c3ccccc32)c1 (stereo unspecified)	4.5	-2.1	nt	-2.2	-5.9	-12.0	nt
N=c1c(S(=O)(=O)c2ccc(Cl)cc2)cc2c(=O)n3ccccc3nc2n1C1CCCCC1	-9.7	43.0*	29.6	-0.8	-7.9	13.2	21.3
SMILES	H9c2 protect	NadD block	TAG inh	APOBEC3A inh	A3G deaminase	PfGluPho inh	NadD conf
C1CCCCCC2(CCCCC1)OCC(CN1CCOCC1)O2 (stereo unspecified)	-8.7	2.8	nt	0.8	-7.0	-6.1	nt
CCCCn1c(-c2ccc(C(C)(C)C)cc2)nc2cc3[nH]c(=O)c(C(C)C)nc3cc21	-23.2	35.7*	-9.3	0.6	-2.4	13.5	4.3
O=C(O)CSc1cc(C(=O)c2ccccc2O)cn2c(=O)c3c(-c4ccccc4)csc3nc12	5.7	38.0*	13.7	0.4	-0.6	-16.7	57.2*
CCC(=O)Nc1ccc(NCc2cccs2)cc1	-1.0	6.8	nt	-6.7	1.9	-5.9	nt
Cc1cc2nc(-c3ccc(SCC(=O)Nc4ccc(S(=O)(=O)N5CCCC5)cc4)nc3)[nH]c2cc1C	-11.7	39.9*	nt	2.2	6.1	-8.0	11.4
CCc1nc2ccc(C(=O)NCC3CCCCC3)cn2c1N(C)C(=O)c1cccc(OC)c1	2.4	6.1	0.3	nt	nt	nt	nt
C#CCN(C[C@H]1[C@H](OC(=O)Nc2cccs2)[C@H](OC(=O)Nc2cccs2)C[C@H]2C(=O)N(c3ccccc3)C(=O)[C@@H]12)S(=O)(=O)c1ccc(C)cc1	13.2	35.0*	-6.0	nt	nt	11.6	50.5*
Cc1cc2nc(C3CCCCC3)c(Cc3cccc(Cl)c3)n2c(C)c1Br	nt	11.5	nt	nt	nt	nt	nt
CCCCCCN1C(=O)CC(NC(=O)OCC2c3ccccc3-c3ccccc32)C/C=C\C1C(C)C (stereo unspecified)	-19.1	0.8	13.2	3.7	2.1	7.7	nt
COc1ccc(/C=C(\C#N)c2nc3ccc(C)cc3[nH]2)cc1Oc1ccc(C(F)(F)F)cc1[N+](=O)[O-]	-9.1	31.7*	nt	-0.2	-0.2	-5.4	-20.0
CCCCNC(=S)N/N=C/c1ccccc1F	-13.6	0.2	nt	-4.8	-6.1	-1.8	nt
Cc1ccc(NC(=O)c2ccc(-n3cccn3)c([N+](=O)[O-])c2)cc1	-3.9	2.5	11.9	0.6	-5.3	58.0	nt
CN(C)S(=O)(=O)c1ccc(C(=O)Nc2nnc(-c3cccs3)o2)cc1	17.0	17.8	nt	0.5	0.6	-20.8	nt
Cc1ccccc1Cn1c(=N)n(CC(O)c2ccco2)c2ccccc21 (stereo unspecified)	-2.6	-3.5	-17.7	-2.1	-4.4	6.8	nt
